Assay results: PubChem BioAssay (NCI)
This is part of a sample that, as a whole, favours compounds with a hit. Of some 79,000 tested, about 15% had one in any assay. Calls of active or inactive are those of the source. Cut-off read from the data, not from the text of the source: active = growth inhibition above about 70%; inactive = the rest.

Experiments:
[1] = NCI Yeast Anticancer Drug Screen. Data for the rad50 strain (AID 155);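 note: 0% = growth of vehicle-only cultures of the same strain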; settings: S. cerevisiae rad50 strain growth inhibition, stronger effect = higher value
Outline: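 Genetically altered yeast (DNA repair pathway); compound treatment; growth inhibition vs vehicle ctrl.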

[2] = NCI Yeast Anticancer Drug Screen. Data for the mec2-1 strain (AID 157); settings: S. cerevisiae mec2-1 strain, stronger effect = higher value
Outline: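 Compounds were applied to mec2-1 yeast cells. Their growth was then compared with that of vehicle-treated cultures to give growth inhibition.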

[3] = NCI Yeast Anticancer Drug Screen. Data for the sgs1 mgt1 strain (AID 161);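 note: 0% = growth of cultures given vehicle only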; settings: S. cerevisiae sgs1 mgt1 strain, stronger effect = higher value
Outline: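 This yeast growth screen uses a strain with defined DNA-repair lesions; compound-treated growth is compared with vehicle-treated growth.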

[4] = NCI Yeast Anticancer Drug Screen. Data for the cln2 rad14 strain (AID 165);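 note: 0% = growth equal to vehicle treated cultures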; settings: S. cerevisiae cln2 rad14 strain, stronger effect = higher value
Outline: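 Strain: cln2 rad14 yeast, altered in cell cycle control and DNA damage repair. Read-out: growth inhibition vs vehicle.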

[5] = NCI Yeast Anticancer Drug Screen. Data for the bub3 strain (AID 167); settings: S. cerevisiae bub3 mutant strain, stronger effect = higher value
Outline: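 Yeast carrying a defined mutation is treated with each compound, and growth is compared with that of vehicle-exposed cells to give inhibition.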

[6] = NCI Yeast Anticancer Drug Screen. Data for the mlh1 rad18 strain (AID 175); settings: S. cerevisiae mlh1 rad18 strain growth inhibition, stronger effect = higher value
Outline: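 A repair-deficient yeast strain is exposed to test compound, and growth is scored relative to vehicle-treated controls.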

[7] = at 5.0 µM (retest, dose inferred, filed as 0.5)
[8] = at 50.0 µM (retest, dose inferred, filed as 5.0)

Measured: growth inhibition

CCOC(=O)C1CCC(=O)O1 (stereo not given)
inactive: [1]; [7] -4% | [1]; [8] 43% | [1]; at 50.0 µM -14% | [2]; [7] 3% | [2]; at 50.0 µM 7.85% | [3]; [7] 4% | [3]; at 50.0 µM 2.4% | [4]; [7] -23% | [4]; [8] 36% | [4]; at 50.0 µM 16.6% | [5]; [7] 2% | [5]; at 50.0 µM 10.8% | [6]; [7] -1% | [6]; at 50.0 µM -1.15%
active: [2]; [8] 87% | [3]; [8] 78% | [5]; [8] 93% | [6]; [8] 95%

O=c1c(O)c(-c2ccc(Cl)cc2)oc2cc(O)ccc12
inactive: [1]; [7] 4% | [1]; [8] 52% | [2]; [7] 2% | [3]; [7] 1% | [3]; [8] 54% | [4]; [7] -7% | [4]; [8] -2% | [4]; at 50.0 µM -9.3% | [5]; [7] 3% | [5]; [8] 51% | [5]; at 50.0 µM 59.5% | [6]; [7] 7% | [6]; [8] 50%
active: [1]; at 50.0 µM 88.7% | [2]; [8] 86% | [2]; at 50.0 µM 77.7% | [3]; at 50.0 µM 89.7% | [6]; at 50.0 µM 91.5%

CN(C)C[N+](C)(C)Cc1ccc(C[N+](C)(C)C[N+](C)(C)Cc2ccc(CCl)cc2)cc1
inactive: [1]; [7] 0% | [1]; [8] -2% | [2]; [7] -36% | [2]; [8] -1% | [2]; at 50.0 µM 20.4% | [3]; [7] -2% | [3]; [8] -1% | [3]; at 50.0 µM 69.5% | [4]; [7] 0% | [4]; [8] -1% | [4]; at 50.0 µM 45% | [5]; [7] -8% | [5]; [8] -1% | [5]; at 50.0 µM 66.2% | [6]; [7] -2% | [6]; [8] -1% | [6]; at 50.0 µM 52.5%
active: [1]; at 50.0 µM 83%

CCCCCCCCCCCCSC1=C(N)C(=O)c2ccccc2C1=O
inactive: [1]; [7] 3% | [1]; [8] 2% | [1]; at 50.0 µM 8.35% | [2]; [7] 0% | [2]; [8] 3% | [2]; at 50.0 µM 11.1% | [3]; [7] 8% | [3]; [8] -5% | [3]; at 50.0 µM -9.05% | [4]; [7] -3% | [4]; [8] 0% | [4]; at 50.0 µM 32.3% | [5]; [7] -1% | [5]; [8] -1% | [5]; at 50.0 µM 11.3% | [6]; [7] 0% | [6]; [8] 5% | [6]; at 50.0 µM 53%

Cc1ccc(O)c(Cc2cccc(Cl)c2)c1
inactive: [1]; [7] -2% | [2]; [7] -7% | [3]; [7] -2% | [4]; [7] -21% | [5]; [7] -22% | [6]; [7] 0%
active: [1]; [8] 99% | [1]; at 50.0 µM 99.3% | [2]; [8] 99% | [2]; at 50.0 µM 99.5% | [3]; [8] 99% | [3]; at 50.0 µM 99.5% | [4]; [8] 99% | [4]; at 50.0 µM 99% | [5]; [8] 99% | [5]; at 50.0 µM 99.3% | [6]; [8] 99% | [6]; at 50.0 µM 99.2%

CC(=O)C1CCC2C3CC(F)C4(O)CC(O)CCC4(C)C3CCC12C (stereo not given)
inactive: [1]; [7] -120% | [1]; at 50.0 µM 4.1% | [2]; [7] -3% | [2]; at 50.0 µM -1% | [3]; [7] -1% | [3]; at 50.0 µM 62% | [4]; [7] -6% | [4]; [8] 58% | [4]; at 50.0 µM -9.95% | [5]; [7] -4% | [5]; [8] 33% | [6]; [7] -20% | [6]; at 50.0 µM 32.4%
active: [1]; [8] 98% | [2]; [8] 99% | [3]; [8] 95% | [5]; at 50.0 µM 85.7% | [6]; [8] 99%

Cc1nn(-c2ccc(Cl)cc2)c2nc(N)nc(N)c12
inactive: [1]; [7] 3% | [1]; [8] 0% | [1]; at 50.0 µM 30.2% | [2]; [7] -3% | [2]; [8] 11% | [2]; at 50.0 µM 30.6% | [3]; [7] 2% | [3]; [8] -2% | [3]; at 50.0 µM 34.4% | [4]; [7] -5% | [4]; [8] -6% | [4]; at 50.0 µM 62.6% | [5]; [7] -1% | [5]; [8] 0% | [5]; at 50.0 µM 21.2% | [6]; [7] 0% | [6]; [8] 9% | [6]; at 50.0 µM 45.4%

Cc1cccc2c(CBr)cc(=O)[nH]c12
inactive: [1]; [7] 7% | [2]; [7] 15% | [3]; [7] 13% | [4]; [7] 4% | [4]; [8] 61% | [5]; [7] 12% | [6]; [7] 35%
active: [1]; [8] 91% | [1]; at 50.0 µM 86.8% | [2]; [8] 98% | [2]; at 50.0 µM 90.1% | [3]; [8] 92% | [3]; at 50.0 µM 84.3% | [4]; at 50.0 µM 91.5% | [5]; [8] 96% | [5]; at 50.0 µM 94.2% | [6]; [8] 97% | [6]; at 50.0 µM 95.7%

CC(=O)OC(C)C1C2=C(C(=O)CC1(C)O)C(=O)c1c(ccc(-c3ccc4c(c3O)C(=O)C3=C(C4=O)C(C(C)OC(C)=O)C(C)(O)CC3=O)c1O)C2=O (stereo not given)
inactive: [1]; [7] 21% | [2]; [7] 10% | [3]; [7] 44% | [4]; [7] 12% | [4]; [8] 67% | [5]; [7] 13% | [6]; [7] 28%
active: [1]; [8] 94% | [1]; at 50.0 µM 72.8% | [2]; [8] 95% | [2]; at 50.0 µM 79.6% | [3]; [8] 86% | [3]; at 50.0 µM 76.5% | [4]; at 50.0 µM 70.8% | [5]; [8] 85% | [5]; at 50.0 µM 70.7% | [6]; [8] 94% | [6]; at 50.0 µM 76.7%

Cc1[nH]nc(C(=O)OC(C)C)c1N=NN(C)C
active: [1]; [8] 94% | [1]; at 50.0 µM 98.2% | [2]; [8] 98% | [2]; at 50.0 µM 98.7% | [3]; [8] 96% | [3]; at 50.0 µM 96.2% | [4]; [8] 97% | [4]; at 50.0 µM 97.3% | [5]; [8] 95% | [5]; at 50.0 µM 98.3% | [6]; [8] 95% | [6]; at 50.0 µM 98.7%
inactive: [1]; [7] -65% | [2]; [7] -43% | [3]; [7] -46% | [4]; [7] -69% | [5]; [7] -64% | [6]; [7] -115%
